# Test results from PubChem BioAssay AID1508600 (Functional Genomics Laboratory (NCATS/FGL), 2020).
# The whole screen tested about 53,000 sequences, of which about 3,700 (7%) were called active.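 How the source made its calls: active means gene knockdowns whose robust z-score for IL-1 alpha signal is at least 2 or at most -2, so actives lie on both sides; inactive means the rest.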 The sample as a whole holds a higher share of actives than the screen did.
# Experiment: Components of the Cytosolic LPS Sensing Pathway: Gene Identification via Genome-wide siRNA Screen;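 further: robust z of the log signal after scaling to non-targeting control siRNA wells of the plate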
# Conditions: RAW264.7 macrophages, IL-1a HTRF, actives lie on both sides, screened at 100 nM (by protocol), cells primed 5 h with Pam3CSK4 first
# Summary of the method: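 RAW264.7 mouse macrophages reverse-transfected with single siRNAs (100 nM final) for 48h, primed with Pam3CSK4 for 5 hours, then transfected with LipidA for 24 hour. Supernatant IL-1a read by HTRF; values normalized to negative-control median, log-transformed robust z-scores.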
row,Sequence,z-score
1,CGAUUUGCAGCCCUCAUGATT against Inka1,-2.27 (active)
2,GGAACAUUCUAGAAUCUGUTT against Rps6kb2,0.986 (inactive)
3,CGGUGAUCAAUCAUUGUAATT against Tas2r113,-2.16 (active)
4,GAUGUACUUGAUAAAGCCUTT against Ugt2b37,3.68 (active)
5,GCAAUGGUUCAGUAUGUACTT against Tpgs2,-2.01 (active)
6,GCUGUGCAAGCAAUAUCUATT against Hnrnpm,0.423 (inactive)
7,CCAUAUACCCUUGAAUUCCTT against Tmem185b,0.154 (inactive)
8,GGAUACGAAAACGACUGCATT against Pdpr,2.05 (active)
9,GGGCACAUACUCAGAUGAATT against Ngfr,-0.62 (inactive)
10,GGCCUUUACAUGUCCCAGCTT against BC002059,0.456 (inactive)
11,GCUAAUAUGCCACUGCCCGTT against Pls3,1.55 (inactive)
12,GGUUGUUAGGAAUCGAUCCTT against Rps26,0.964 (inactive)
13,GGACAUCAUCCAGGAAAACTT against Bcar3,-0.347 (inactive)
14,GGUUCCAUCUUCUCAGGACTT against Olfr395,1.01 (inactive)
15,GGAAAGCUCUCAAUACCUGTT against Olfr633,-0.688 (inactive)
16,GCGGAGUCUUUGGCUUAGATT against Lratd2,1.03 (inactive)
17,GGUGAAAUCCUGAUGUUUUTT against Vps33b,0.301 (inactive)
18,GGCACUCCCUAAUGAACUCTT against Adck5,1.42 (inactive)
19,GGCUCAGAUUGAUAGGAUATT against Gmfg,0.103 (inactive)
20,CCUCACUGGUACAAUCCCATT against Tsg101,-0.906 (inactive)
21,GGGUUAUGAAGAGAAACUUTT against Gatad2b,0.236 (inactive)
22,GGAAAAUUGGACCAAUUUCTT against Ric3,-0.339 (inactive)

row,Sequence,z-score
1,GGUUUUUAGCCUGAGUGAGTT against Olfr688,-1.8 (inactive)
2,GGCCCAAGAGAAUAUCCAGTT against Gm6460,0.281 (inactive)
3,GGAUGAUUGAGAUAGCGAATT against Polr1e,0.608 (inactive)
4,GAUGGAGAAACUGAAGAAGTT against Olfml2a,-0.117 (inactive)
5,GGAAACACCAUGAAGAUGATT against Atpif1,-0.0257 (inactive)
6,GGGAAAAGCAAACACUAAUTT against C1d,-1.84 (inactive)
7,GGAUAAGAGGGUGAAGUCATT against Cdyl2,-1.06 (inactive)
8,CGUUACCAUGAGAGUUAAUTT against Pcdhb19,3.83 (active)
9,GGACAAAGAUGAAUAUGUGTT against Spag6l,-0.34 (inactive)
10,GGACAGUGGAAGGAAUCCATT against 2310033P09Rik,-2.91 (active)
11,GGUUUGGCAAACAUUUCAUTT against Akr1c20,2.02 (active)
12,GGACACUAUCCGUGCAUCUTT against Tsg101,-1.13 (inactive)
13,GGACCGAUUCCACUUCAAUTT against Crygd,1.46 (inactive)
14,GGAUUAGGUCAUUAUUAGGTT against Kcne3,-0.202 (inactive)
15,CGUGUUCUAUGAUGGUAAUTT against Selenoo,-0.197 (inactive)
16,GGAGAAAGGUUUUGUUAUGTT against Gtf2h2,1.5 (inactive)
17,GCCAACAAGCAUUCCAUUGTT against Mrap,-0.991 (inactive)
18,GGACAGCAAGACAGAAAACTT against Csf2rb2,-0.26 (inactive)
19,CGAAAUGACAGUGUUAUUCTT against Mpl,0.185 (inactive)
20,GGUACCGUCAGUUGUCCUATT against Rnf4,-1.86 (inactive)
21,GGUAGAAACUGACCACAUATT against Aifm1,0.917 (inactive)
22,GGAGAAACCAGCUAAAGGATT against Car9,-0.235 (inactive)

row,Sequence,z-score
1,GGAGAAAAGAGGCUUCCAGTT against Lad1,0.754 (inactive)
2,GGUUCUUUUUACUCAGUGGTT against Ankhd1,-2.53 (active)
3,GGCAUGAAUACAUCACAGCTT against Vmn1r220,-0.808 (inactive)
4,GGAACAUUUUGGAAAUGACTT against Fbxo25,-0.625 (inactive)
5,GGCUUGCAUCAAUAAAGAATT against Adam33,0.0554 (inactive)
6,GGUGGUCUCCUACAAUGCCTT against Olfr1451,2.3 (active)
7,GGACGAACUCAUCAACAGUTT against Gtf2ird1,-0.00436 (inactive)
8,GGACACCUCGAGAUUCUCUTT against Actl11,-0.186 (inactive)
9,GCCGGAUUGAGAUCUCUAUTT against 1500015L24Rik,0.734 (inactive)
10,GCACGUAUGCUCUUUCUCATT against Pigw,-2.52 (active)
11,GGGCUCCUGAGCCUCUUAATT against Sprr1a,2.29 (active)
12,GCACCAAUUCCCUAACUGGTT against Fam102a,0.244 (inactive)
13,GCUGUAUCAGUCUUUCUAUTT against Cyp27b1,0.442 (inactive)
14,GGAAUAUUGUGGCCUUAUATT against Bnip3,0.489 (inactive)
15,GGGAAAAGGUCAGUGAAGUTT against Fam219b,-0.305 (inactive)
16,GCGUGUUAGGAAAAACUCUTT against Pars2,1.36 (inactive)
17,GGCAGAAAGCAGAAACAGUTT against Mok,-0.901 (inactive)
18,GCACCUGACAGAUACUUCCTT against Ints4,-2.1 (active)
19,CCCAAGAGUGUUUGAGAACTT against Zbtb43,0.213 (inactive)
20,GGACAGAGCGUGCACUAGATT against Slc66a1,-1.32 (inactive)
21,GGGUUUCUUCGUGUCUAUUTT against Pth2r,1.56 (inactive)
22,GGAUGAAAUCGCCAUAUGUTT against Snrnp48,-1.89 (inactive)

row,Sequence,z-score
1,GGUACGAAGAAGACAAAAATT against Tnfsf9,-0.0411 (inactive)
2,CCAUUGUGUGGUACUUAAATT against Mrm3,0.448 (inactive)
3,GGUAACAUACUAAAAGAAGTT against Vmn2r10,-1.21 (inactive)
4,GCUGGGUUGCUGAUUUUUGTT against Arl5a,-0.881 (inactive)
5,GGUUGACUCUACAAAAUACTT against Muc5b,-0.656 (inactive)
6,GCUUAGUGACCAUCUCCGUTT against Epop,0.236 (inactive)
7,GGUGAUGCAGCAGAUCAUUTT against Nfyc,0.0427 (inactive)
8,CCUUAGUAACAGCACUAGCTT against Lrfn2,-0.228 (inactive)
9,GGUGAUCCAGCUUUCUUGGTT against Tiaf2,-0.351 (inactive)
10,GCUCAUCAAGCUGUACCUATT against Eif2b1,1.16 (inactive)
11,GGUCGGGAUUUAAUUUGUATT against Bbs9,0.978 (inactive)
12,GGCUGAAGUUACUUUGGAUTT against Nup98,-2.03 (active)
13,GCUGAACCUGCAGCACAUCTT against Mettl7a2,-0.0665 (inactive)
14,GGACACUUCCAAACUGACCTT against Tiparp,-1.43 (inactive)
15,GAUGAAGAGGCAGGCCAAGTT against Nkx2-4,2.63 (active)
16,GGCAUUGCAUUCUCACAUGTT against Gabarapl1,0.319 (inactive)
17,GGAAGCAUCUCAUUAUUCATT against Lamp2,0.0306 (inactive)
18,GCAGUACCGAGCAGCAGAATT against Acad10,-2.41 (active)
19,GGUAUGAGAUUACCUUCACTT against 1700037H04Rik,-1.16 (inactive)
20,GGGACAUUAUGCUUAUGACTT against Srsf7,-0.513 (inactive)
21,CCAGUUCAGAGAUUAUCUUTT against Olfr826,-2.13 (active)
22,GGCUUAAAUGCGUUCUACATT against Slc25a3,0.0986 (inactive)

row,Sequence,z-score
1,CGAAACACUCAAGGUUGUATT against Creb3l2,-0.314 (inactive)
2,GGUUGAUGAAAAAACUGUATT against Itsn2,0.755 (inactive)
3,GGAUUUGAGUGGUAAUGAATT against Tm2d1,-2.2 (active)
4,GGUUCAGAAGUUUGGGAGATT against Mrpl48,0.615 (inactive)
5,GGGAUAACCAGUGAAUUUATT against Pcdhb15,2.23 (active)
6,GGGCAUCCUGGAUCAUCAUTT against Nlrp6,-1.64 (inactive)
7,CCAUUCCAGUUAUGUCAAUTT against Pus3,-1.06 (inactive)
8,GGAGCACUAUGAUGAGUUCTT against U2af1,-0.452 (inactive)
9,GGAACAAGUUUGUGCUUUCTT against Cpd,0.728 (inactive)
10,GGAACUUUUGGCCAGCAAGTT against Opa1,1.59 (inactive)
11,GCAAAACUUCGGAUAGUCATT against Gak,0.382 (inactive)
12,GCUUCAAAACAAACCCUUGTT against Parp11,-1.58 (inactive)
13,CGGGAAACUUAGGUAUGAUTT against Olfr1009,-3.05 (active)
14,GGAACUAGUUUUUAUACUCTT against Igfbp1,2.23 (active)
15,GGUCCUAUUUCGGAGCUUUTT against Tnfsf14,0.365 (inactive)
16,GGAAAAGGUUAAACUUUGATT against Cenpc1,0.165 (inactive)
17,GGAAGGAGAGACCAUUGAGTT against Nudt1,-1.48 (inactive)
18,CGGAUUCACAAGAACACCUTT against Pramel12,-0.157 (inactive)
19,GGCAGUCAUUACCUAUCAGTT against Atp7b,-0.271 (inactive)
20,GGGACAAGUGGUUGAAACCTT against Prmt8,-2.01 (active)
